Columns and labels:
Test in all cases: DAPPL (digital affinity profiling via proximity ligation, sequencing); 10 mM Tris-HCl pH 7.5, 50 mM NaCl, 1 mM DTT, 4% glycerol, room temperature, 30 min; GST-TFs on glutathione beads, 16-mer random dsDNA library, 0.1% formaldehyde crosslink after washing; high values mean tight binding
FEV = biological target: T1, FEV (Homo sapiens, UniProt Q99581 1-238); settings: protein: recombinant; tags: N-terminal GST; dsDNA, one strand shown
T1 sequence: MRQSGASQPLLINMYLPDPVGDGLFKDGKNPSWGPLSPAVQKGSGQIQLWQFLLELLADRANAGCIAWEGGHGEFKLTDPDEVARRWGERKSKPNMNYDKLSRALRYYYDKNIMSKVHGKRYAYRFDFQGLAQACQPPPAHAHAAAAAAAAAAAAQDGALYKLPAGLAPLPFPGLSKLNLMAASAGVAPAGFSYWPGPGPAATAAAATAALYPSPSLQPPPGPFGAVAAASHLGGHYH
Procedure, shortened: (§1)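 In yeast, human transcription factors were expressed with a GST fusion, then pulled down on glutathione beads and given DNA barcodes. Pooled with a tag-only sample, they were exposed to 200 nmole of a 16-mer random double-stranded DNA library (Tris/NaCl/DTT/glycerol buffer, room temperature, 30 min), washed, crosslinked with 0.1% formaldehyde, proximity-ligated using BsaI/T4 ligase for 1 h at 37 °C, PCR-amplified and read on an Illumina NextSeq500. Each hexamer's frequency of reads for a factor, divided by the matching frequency for the tag-only sample, gives the binding signal.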

ETV5 = ETV5 (Homo sapiens, UniProt P41161 1-510); settings: protein: recombinant; tags: N-terminal GST; dsDNA, one strand shown
Procedure, shortened: as §1

HSF1 = HSF1 (Homo sapiens, UniProt Q00613 1-529); settings: protein: recombinant; tags: N-terminal GST; chain copies: 3; dsDNA, one strand shown
Procedure, shortened: as §1

SPIC = biological target: T2, SPIC (Homo sapiens, UniProt Q8N5J4 1-248); settings: protein: recombinant; tags: N-terminal GST; dsDNA, one strand shown
T2 sequence: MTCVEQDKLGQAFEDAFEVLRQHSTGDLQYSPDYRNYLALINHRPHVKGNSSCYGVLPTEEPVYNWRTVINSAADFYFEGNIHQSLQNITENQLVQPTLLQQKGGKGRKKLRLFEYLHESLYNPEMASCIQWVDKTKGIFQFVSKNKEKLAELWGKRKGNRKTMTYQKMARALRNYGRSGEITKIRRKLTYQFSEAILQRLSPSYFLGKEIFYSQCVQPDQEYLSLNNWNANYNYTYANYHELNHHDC
Procedure, shortened: as §1

ELF4 = ELF4 (Homo sapiens, UniProt Q99607 1-663); settings: protein: recombinant; tags: N-terminal GST; dsDNA, one strand shown
Procedure, shortened: as §1

ELK4 = biological target: T3, ELK4 (Homo sapiens, UniProt P28324-2 1-405); settings: protein: recombinant; tags: N-terminal GST; dsDNA, one strand shown
T3 sequence: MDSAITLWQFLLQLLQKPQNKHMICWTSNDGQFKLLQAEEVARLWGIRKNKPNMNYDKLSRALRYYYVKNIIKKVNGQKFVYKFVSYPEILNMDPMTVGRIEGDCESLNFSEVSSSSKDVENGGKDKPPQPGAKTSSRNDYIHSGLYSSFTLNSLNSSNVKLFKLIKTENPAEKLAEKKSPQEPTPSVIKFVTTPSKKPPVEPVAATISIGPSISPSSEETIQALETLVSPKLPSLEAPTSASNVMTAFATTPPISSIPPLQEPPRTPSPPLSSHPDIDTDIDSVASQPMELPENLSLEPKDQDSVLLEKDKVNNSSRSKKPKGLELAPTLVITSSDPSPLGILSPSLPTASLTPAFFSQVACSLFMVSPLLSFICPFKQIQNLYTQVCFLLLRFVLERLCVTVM
Procedure, shortened: as §1

ETV2 = biological target: T4, ETV2 (Homo sapiens, UniProt O00321 1-342); settings: protein: recombinant; tags: N-terminal GST; dsDNA, one strand shown
T4 sequence: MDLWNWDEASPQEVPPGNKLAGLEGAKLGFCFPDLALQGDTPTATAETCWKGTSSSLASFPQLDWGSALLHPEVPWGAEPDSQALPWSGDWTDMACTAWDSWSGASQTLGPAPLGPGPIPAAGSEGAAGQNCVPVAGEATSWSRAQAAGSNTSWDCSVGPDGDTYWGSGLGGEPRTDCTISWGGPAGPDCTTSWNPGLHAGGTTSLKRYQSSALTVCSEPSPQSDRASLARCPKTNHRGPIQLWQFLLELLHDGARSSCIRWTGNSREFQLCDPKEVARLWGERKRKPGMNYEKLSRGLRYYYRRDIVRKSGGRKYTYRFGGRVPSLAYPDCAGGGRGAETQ
Procedure, shortened: as §1

ELF3 = biological target: T5, ELF3 (Homo sapiens, UniProt P78545 1-371); settings: protein: recombinant; tags: N-terminal GST; dsDNA, one strand shown
T5 sequence: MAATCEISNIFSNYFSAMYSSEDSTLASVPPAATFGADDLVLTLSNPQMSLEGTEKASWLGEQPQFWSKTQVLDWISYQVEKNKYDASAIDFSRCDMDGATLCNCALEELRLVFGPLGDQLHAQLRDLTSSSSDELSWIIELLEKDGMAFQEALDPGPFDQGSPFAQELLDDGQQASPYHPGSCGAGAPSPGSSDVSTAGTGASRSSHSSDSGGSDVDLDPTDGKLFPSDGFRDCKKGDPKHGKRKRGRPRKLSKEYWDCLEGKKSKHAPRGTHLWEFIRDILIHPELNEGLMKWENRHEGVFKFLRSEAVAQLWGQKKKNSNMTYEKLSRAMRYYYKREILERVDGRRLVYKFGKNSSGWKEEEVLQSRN
Procedure, shortened: as §1

CRX = CRX (Homo sapiens, UniProt O43186 1-299); settings: protein: recombinant; tags: N-terminal GST; dsDNA, one strand shown
Procedure, shortened: as §1

ETV1 = ETV1 (Homo sapiens, UniProt P50549 1-477); settings: protein: recombinant; tags: N-terminal GST; dsDNA, one strand shown
Procedure, shortened: as §1

ERF = biological target: T6, ERF (Homo sapiens, UniProt P50548 1-548); settings: protein: recombinant; tags: N-terminal GST; dsDNA, one strand shown
T6 sequence: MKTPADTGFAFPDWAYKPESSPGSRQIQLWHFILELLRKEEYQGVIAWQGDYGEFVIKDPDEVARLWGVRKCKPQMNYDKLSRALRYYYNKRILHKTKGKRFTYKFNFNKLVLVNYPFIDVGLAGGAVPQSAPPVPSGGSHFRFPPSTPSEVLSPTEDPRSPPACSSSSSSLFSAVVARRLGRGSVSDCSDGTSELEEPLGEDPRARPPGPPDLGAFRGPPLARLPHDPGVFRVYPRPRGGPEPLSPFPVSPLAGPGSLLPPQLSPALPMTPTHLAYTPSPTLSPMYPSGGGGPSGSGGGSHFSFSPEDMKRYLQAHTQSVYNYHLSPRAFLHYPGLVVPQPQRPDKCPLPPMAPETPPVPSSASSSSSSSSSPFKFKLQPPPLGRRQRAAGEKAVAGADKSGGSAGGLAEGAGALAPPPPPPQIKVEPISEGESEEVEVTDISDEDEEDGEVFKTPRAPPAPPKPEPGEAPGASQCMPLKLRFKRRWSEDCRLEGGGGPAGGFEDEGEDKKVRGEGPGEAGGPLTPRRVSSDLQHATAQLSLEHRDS
Procedure, shortened: as §1

ETV3L = biological target: T7, ETV3L (Homo sapiens, UniProt Q6ZN32 1-361); settings: protein: recombinant; tags: N-terminal GST; dsDNA, one strand shown
T7 sequence: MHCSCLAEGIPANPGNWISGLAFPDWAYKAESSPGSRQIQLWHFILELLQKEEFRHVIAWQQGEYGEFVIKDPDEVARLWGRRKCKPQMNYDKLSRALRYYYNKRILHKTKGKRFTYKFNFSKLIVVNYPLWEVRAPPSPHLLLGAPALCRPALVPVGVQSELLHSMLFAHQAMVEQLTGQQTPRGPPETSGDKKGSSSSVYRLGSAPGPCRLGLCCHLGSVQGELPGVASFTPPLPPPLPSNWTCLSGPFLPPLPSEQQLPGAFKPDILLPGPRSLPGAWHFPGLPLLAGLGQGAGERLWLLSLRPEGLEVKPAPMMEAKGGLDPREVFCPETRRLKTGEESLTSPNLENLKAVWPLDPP
Procedure, shortened: as §1

ETS2 = biological target: T8, ETS2 (Homo sapiens, UniProt P15036 1-469); settings: protein: recombinant; tags: N-terminal GST; dsDNA, one strand shown
T8 sequence: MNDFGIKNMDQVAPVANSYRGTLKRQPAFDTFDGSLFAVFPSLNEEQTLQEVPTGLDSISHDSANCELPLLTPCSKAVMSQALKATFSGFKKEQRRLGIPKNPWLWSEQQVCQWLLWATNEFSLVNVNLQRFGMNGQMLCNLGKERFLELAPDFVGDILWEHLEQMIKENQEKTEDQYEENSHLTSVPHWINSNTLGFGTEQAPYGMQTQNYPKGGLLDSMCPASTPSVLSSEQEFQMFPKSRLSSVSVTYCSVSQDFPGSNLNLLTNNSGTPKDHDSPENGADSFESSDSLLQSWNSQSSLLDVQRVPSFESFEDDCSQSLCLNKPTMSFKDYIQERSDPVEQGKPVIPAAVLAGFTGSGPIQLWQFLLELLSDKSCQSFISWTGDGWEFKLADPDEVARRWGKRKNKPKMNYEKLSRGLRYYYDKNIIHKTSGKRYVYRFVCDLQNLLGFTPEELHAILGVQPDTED
Procedure, shortened: as §1

SPDEF = biological target: T9, SPDEF (Homo sapiens, UniProt O95238 1-335); settings: protein: recombinant; tags: N-terminal GST; dsDNA, one strand shown
T9 sequence: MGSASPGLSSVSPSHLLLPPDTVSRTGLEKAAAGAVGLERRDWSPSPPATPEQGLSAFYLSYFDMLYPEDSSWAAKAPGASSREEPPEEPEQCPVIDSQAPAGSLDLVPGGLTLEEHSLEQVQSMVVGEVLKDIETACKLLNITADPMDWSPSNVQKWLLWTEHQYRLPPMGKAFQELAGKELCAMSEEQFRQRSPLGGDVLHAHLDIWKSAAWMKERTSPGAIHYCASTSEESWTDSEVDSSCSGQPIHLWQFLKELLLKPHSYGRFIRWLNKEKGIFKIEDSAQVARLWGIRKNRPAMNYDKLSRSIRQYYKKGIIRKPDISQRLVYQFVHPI
Procedure, shortened: as §1

ETV7 = biological target: T10, ETV7 (Homo sapiens, UniProt Q9Y603 1-341); settings: protein: recombinant; tags: N-terminal GST; dsDNA, one strand shown
T10 sequence: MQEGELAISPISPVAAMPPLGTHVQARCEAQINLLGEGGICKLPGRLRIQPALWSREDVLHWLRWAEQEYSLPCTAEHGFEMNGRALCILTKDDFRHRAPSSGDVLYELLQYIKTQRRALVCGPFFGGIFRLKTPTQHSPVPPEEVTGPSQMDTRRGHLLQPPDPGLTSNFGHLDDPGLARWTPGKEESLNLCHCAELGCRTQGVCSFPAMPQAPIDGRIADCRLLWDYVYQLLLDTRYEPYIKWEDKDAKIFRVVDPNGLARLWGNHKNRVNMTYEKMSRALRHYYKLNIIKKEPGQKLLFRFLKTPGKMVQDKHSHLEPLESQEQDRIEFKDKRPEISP
Procedure, shortened: as §1

ELF5 = biological target: T11, ELF5 (Homo sapiens, UniProt Q9UKW6-2 1-255); settings: protein: recombinant; tags: N-terminal GST; dsDNA, one strand shown
T11 sequence: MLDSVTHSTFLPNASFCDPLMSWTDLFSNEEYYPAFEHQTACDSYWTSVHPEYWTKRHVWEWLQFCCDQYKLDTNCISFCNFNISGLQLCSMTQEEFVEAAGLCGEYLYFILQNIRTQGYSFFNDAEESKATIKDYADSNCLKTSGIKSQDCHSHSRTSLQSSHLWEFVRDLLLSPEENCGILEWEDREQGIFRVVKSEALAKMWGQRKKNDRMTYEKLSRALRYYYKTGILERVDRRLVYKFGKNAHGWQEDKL
Procedure, shortened: as §1

ETV3 = biological target: T12, ETV3 (Homo sapiens, UniProt P41162-2 1-143); settings: protein: recombinant; tags: N-terminal GST; dsDNA, one strand shown
T12 sequence: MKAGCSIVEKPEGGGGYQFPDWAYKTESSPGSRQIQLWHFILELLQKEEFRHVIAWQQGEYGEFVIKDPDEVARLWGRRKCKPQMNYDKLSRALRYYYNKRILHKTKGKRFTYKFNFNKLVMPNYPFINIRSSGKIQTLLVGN
Procedure, shortened: as §1

ETV6 = ETV6 (Homo sapiens, UniProt P41212 1-452); settings: protein: recombinant; tags: N-terminal GST; dsDNA, one strand shown
Procedure, shortened: as §1

ELF4, sequence (Q99607 whole entry): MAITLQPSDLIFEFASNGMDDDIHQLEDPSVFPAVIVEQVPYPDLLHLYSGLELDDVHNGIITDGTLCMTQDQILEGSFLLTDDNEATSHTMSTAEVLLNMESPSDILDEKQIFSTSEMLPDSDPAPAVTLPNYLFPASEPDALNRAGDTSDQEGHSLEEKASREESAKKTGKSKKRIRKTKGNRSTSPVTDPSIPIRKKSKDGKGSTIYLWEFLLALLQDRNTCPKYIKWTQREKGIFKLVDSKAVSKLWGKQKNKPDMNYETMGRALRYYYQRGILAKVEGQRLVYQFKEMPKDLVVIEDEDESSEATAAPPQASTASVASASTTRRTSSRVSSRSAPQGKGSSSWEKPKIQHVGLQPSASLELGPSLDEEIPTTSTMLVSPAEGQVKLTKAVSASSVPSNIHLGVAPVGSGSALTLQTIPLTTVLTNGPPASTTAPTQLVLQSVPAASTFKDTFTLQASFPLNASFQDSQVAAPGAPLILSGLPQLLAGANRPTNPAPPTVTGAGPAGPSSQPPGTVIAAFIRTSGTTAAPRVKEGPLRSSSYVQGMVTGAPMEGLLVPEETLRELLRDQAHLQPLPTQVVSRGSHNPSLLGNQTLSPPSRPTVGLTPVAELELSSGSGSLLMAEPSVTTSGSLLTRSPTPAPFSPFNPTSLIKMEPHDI
ETV6, sequence (P41212 whole entry): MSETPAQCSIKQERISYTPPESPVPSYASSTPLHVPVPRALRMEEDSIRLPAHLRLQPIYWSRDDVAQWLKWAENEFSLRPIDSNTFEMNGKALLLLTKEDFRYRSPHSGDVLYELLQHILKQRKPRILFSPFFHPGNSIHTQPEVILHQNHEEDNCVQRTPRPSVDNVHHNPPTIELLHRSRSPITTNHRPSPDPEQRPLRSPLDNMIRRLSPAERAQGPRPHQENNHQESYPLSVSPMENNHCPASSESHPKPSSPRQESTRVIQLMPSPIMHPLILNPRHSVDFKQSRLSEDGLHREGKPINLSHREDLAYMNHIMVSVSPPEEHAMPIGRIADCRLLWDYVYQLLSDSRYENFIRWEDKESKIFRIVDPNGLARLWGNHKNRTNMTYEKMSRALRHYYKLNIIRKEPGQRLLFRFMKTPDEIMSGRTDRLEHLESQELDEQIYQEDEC
ETV1, sequence (P50549 whole entry): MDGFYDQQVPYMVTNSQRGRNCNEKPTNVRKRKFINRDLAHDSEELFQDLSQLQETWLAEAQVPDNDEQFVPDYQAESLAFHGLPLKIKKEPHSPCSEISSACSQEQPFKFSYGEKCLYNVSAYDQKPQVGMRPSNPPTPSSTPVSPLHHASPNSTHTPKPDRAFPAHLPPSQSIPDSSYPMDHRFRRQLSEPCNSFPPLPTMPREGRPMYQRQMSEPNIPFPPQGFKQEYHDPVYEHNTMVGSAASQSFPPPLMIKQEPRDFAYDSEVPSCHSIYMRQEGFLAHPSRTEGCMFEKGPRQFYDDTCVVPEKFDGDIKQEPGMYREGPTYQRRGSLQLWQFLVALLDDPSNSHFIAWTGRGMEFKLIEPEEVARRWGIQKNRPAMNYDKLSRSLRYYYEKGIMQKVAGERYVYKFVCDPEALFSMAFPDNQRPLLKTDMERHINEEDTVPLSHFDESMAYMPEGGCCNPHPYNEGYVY
ETV5, sequence (P41161 whole entry): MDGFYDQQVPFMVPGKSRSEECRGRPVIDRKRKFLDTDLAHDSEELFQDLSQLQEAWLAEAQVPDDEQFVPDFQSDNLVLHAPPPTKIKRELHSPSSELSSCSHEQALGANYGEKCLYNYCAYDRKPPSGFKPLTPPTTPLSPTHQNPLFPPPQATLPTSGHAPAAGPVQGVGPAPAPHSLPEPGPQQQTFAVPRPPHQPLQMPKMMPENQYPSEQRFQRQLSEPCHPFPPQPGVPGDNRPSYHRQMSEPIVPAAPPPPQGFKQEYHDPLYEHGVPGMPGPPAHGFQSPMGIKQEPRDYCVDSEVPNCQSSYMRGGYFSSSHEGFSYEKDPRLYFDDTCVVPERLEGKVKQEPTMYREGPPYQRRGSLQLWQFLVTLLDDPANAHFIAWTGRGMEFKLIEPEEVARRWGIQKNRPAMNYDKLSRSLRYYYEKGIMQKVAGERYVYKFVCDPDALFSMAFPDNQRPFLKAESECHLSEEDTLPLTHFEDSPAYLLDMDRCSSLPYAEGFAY
CRX, sequence (O43186 whole entry): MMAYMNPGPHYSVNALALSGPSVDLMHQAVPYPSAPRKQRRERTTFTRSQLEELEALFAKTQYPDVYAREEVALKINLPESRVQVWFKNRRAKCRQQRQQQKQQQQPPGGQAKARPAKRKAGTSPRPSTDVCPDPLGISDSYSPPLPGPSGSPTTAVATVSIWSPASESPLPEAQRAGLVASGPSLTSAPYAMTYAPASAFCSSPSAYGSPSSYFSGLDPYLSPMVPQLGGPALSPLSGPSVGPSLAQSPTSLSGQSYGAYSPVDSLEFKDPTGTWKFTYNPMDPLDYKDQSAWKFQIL
HSF1, sequence (Q00613 whole entry): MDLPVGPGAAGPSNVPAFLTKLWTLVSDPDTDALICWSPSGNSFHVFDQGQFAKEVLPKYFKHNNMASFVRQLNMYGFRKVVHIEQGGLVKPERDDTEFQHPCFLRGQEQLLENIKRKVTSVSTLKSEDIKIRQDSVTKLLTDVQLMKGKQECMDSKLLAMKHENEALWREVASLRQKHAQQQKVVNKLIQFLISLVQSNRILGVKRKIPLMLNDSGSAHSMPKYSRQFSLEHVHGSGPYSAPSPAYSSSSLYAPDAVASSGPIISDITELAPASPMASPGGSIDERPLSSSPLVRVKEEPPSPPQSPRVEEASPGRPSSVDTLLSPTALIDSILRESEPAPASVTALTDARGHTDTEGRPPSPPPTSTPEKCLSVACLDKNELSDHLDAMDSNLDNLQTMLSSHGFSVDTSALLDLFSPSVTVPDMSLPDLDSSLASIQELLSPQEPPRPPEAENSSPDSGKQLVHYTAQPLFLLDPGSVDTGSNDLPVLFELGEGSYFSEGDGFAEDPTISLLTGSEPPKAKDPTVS

TATCAG
binding signal (FEV): 1.07 fold enrichment (6-mer frequency, TF over GST control) | binding signal (ETV5): 1.14 fold enrichment (6-mer frequency, TF over GST control) | binding signal (HSF1): 1.11 fold enrichment (6-mer frequency, TF over GST control) | binding signal (SPIC): 1.03 fold enrichment (6-mer frequency, TF over GST control) | binding signal (ELF4): 1.18 fold enrichment (6-mer frequency, TF over GST control) | binding signal (ELK4): 1.35 fold enrichment (6-mer frequency, TF over GST control) | binding signal (ETV2): 1.01 fold enrichment (6-mer frequency, TF over GST control) | binding signal (ELF3): 1.09 fold enrichment (6-mer frequency, TF over GST control) | binding signal (CRX): 1.47 fold enrichment (6-mer frequency, TF over GST control) | binding signal (ETV1): 1.14 fold enrichment (6-mer frequency, TF over GST control) | binding signal (ERF): 1.13 fold enrichment (6-mer frequency, TF over GST control) | binding signal (ETV3L): 1.11 fold enrichment (6-mer frequency, TF over GST control) | binding signal (ETS2): 1.15 fold enrichment (6-mer frequency, TF over GST control) | binding signal (SPDEF): 1.26 fold enrichment (6-mer frequency, TF over GST control) | binding signal (ETV7): 1.07 fold enrichment (6-mer frequency, TF over GST control) | binding signal (ELF5): 1.06 fold enrichment (6-mer frequency, TF over GST control) | binding signal (ETV3): 1.12 fold enrichment (6-mer frequency, TF over GST control) | binding signal (ETV6): 1.12 fold enrichment (6-mer frequency, TF over GST control)

Source: PMC7862700, “An all-to-all approach to the identification of sequence-specific readers for epigenetic DNA modifications on cytosine”
